# High-throughput results deposited in PubChem BioAssay by several laboratories.
# CatG inh – human cathepsin G inhibitors, primary screen, biochemical, pooled compound mixtures, AMC fluorescence; P08311; purified enzyme, AMC-tetrapeptide fluorescence; inhibition, % at 5 µM (by protocol); actives 0.2% (n = 62,000); AID 581, 2007;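 active = inhibition above 20% in each of the two mixture wells holding the compound; inactive = inhibition of 20% or less in either well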;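 note: 0% = enzyme control without mixture and 100% = blank lacking enzyme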
# FXIa inh mix – FXIa protease inhibitors in compound pools, primary screen, biochemical, 10-compound mixtures | purified FXIa, fluorogenic substrate, pooled mixtures | inhibition, % at 5 µM | actives 0.19% (n = 62,000) | AID 680, 2007;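 note: each value is inhibition by a whole ten-compound pool holding the compound; 0% = enzyme with no mixture and 100% = wells lacking enzyme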
# C1s block – complement C1s protease inhibitors, primary screen, biochemical, 10-compound mixtures. Complement C1s subcomponent (Homo sapiens), P09871. purified C1s, fluorogenic AMC substrate, pooled mixtures. mean inhibition % of two 10-compound mixtures (active compounds read high), % at 5 µM (by protocol). actives 0.16% (n = 62,000);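 active = inhibition above 20% in each of the two 10-compound mixture wells holding the compound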;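 note: 0% = enzyme wells lacking compound mixture and 100% = no-enzyme blank wells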
# PLAP act – PLAP enzyme activators, biochemical, luminescence, HTS | Alkaline phosphatase, placental type (Homo sapiens), P05187 | purified PLAP enzyme, luminescent substrate read-out; active compounds read high | activation fold at 20 µM | actives 1.2% (n = 96,000) | AID 696, 2007; in the data active = activation fold above about 2
# FXIIa mix inh – human factor XIIa inhibitors, primary screen, biochemical, pooled compound mixtures, fluorogenic substrate; actives 0.2% (n = 62,000); purified FXIIa; Coagulation factor XII (Homo sapiens), P00748; inhibition, % at 5 µM;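 note: 0% = enzyme without compound and 100% = no enzyme blank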
# Target sequence (P00748 20-372 limits assumed): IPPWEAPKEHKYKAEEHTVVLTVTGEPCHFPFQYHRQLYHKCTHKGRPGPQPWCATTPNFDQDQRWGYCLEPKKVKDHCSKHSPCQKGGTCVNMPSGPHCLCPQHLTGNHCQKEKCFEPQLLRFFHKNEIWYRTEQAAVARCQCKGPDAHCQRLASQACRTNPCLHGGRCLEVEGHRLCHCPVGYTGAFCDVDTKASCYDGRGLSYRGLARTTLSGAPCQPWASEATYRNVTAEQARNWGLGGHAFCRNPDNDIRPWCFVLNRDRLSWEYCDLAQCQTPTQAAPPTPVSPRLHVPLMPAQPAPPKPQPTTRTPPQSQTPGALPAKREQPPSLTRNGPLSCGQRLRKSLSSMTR
# Target sequence (P00748 373-615 limits assumed): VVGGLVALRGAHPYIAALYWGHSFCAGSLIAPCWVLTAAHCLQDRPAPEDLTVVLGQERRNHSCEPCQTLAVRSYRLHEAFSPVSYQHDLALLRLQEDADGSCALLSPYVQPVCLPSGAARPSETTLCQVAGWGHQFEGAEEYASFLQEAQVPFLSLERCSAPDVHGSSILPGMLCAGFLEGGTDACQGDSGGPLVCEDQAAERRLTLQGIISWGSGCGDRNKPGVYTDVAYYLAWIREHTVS
# HePTP inh – inhibitors of human HePTP phosphatase, primary screen, biochemical, absorbance, leukemia target; Tyrosine-protein phosphatase non-receptor type 7 (Homo sapiens), P35236; recombinant HePTP phosphatase activity, OD absorbance; inhibition, % at 20 µM; actives 0.64% (n = 110,000); in the data active = inhibition above about 50%;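 note: plate controls were vehicle for no effect and reference inhibitor for full effect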
# Starred values were filed as active, the others as inactive; nt = no result given. A selection: hits, their analogues and other compounds. The true share with any hit is near 1.4%. Cut-off read from the data, not from the text of the source, unless noted: active = inhibition above about 20% (passing the limit was not always enough); inactive = the rest.
SMILES,CatG inh,FXIa inh mix,C1s block,PLAP act,FXIIa mix inh,HePTP inh
CCn1c(SCC(=O)N2CCCCC2)nnc1-c1ccc(S(=O)(=O)N2CCN(C)CC2)cc1,-7,1,-8,1.6,8,-2
Cc1ccc2nc3c(cc2c1)c(NC(=O)c1ccccn1)nn3CC(C)C,nt,nt,nt,2.3*,nt,nt
CC(=NCCCn1ccnc1)c1c(-c2ccccc2)[nH]n(-c2nc3ccccc3s2)c1=O,nt,nt,nt,2*,nt,nt
O=C(O)C1Nc2c(Cl)cc(Cl)cc2C2C=CCC12 (centres undefined),nt,nt,nt,nt,nt,103*
COc1ccc(OC)c(NC(=O)c2cc3cc(Br)ccc3oc2=O)c1,nt,nt,nt,nt,nt,-12
CCOC(=O)N/N=C(\C)c1ccccn1,nt,nt,nt,nt,nt,-2
CCN1CCc2c(C#N)c(N3CCCCC3)nc(N3CCOCC3)c2C1,nt,nt,nt,1.3,nt,4
O=C1N=c2ccccc2=C1c1s/c(=N/N=C2/C(=O)Nc3ccccc32)n(-c2ccc(O)cc2)c1O,nt,nt,nt,nt,nt,98*
O=C(Nc1ccc(I)cc1Cl)c1ccc([N+](=O)[O-])cc1,nt,nt,nt,nt,nt,88*
COc1ccccc1/C=C/C=N\N1CCN(c2ccccc2OC)CC1,nt,nt,nt,nt,nt,2
Cc1cc(C)c2oc(-c3ccc(NC(=O)/C=C/c4cccc([N+](=O)[O-])c4)cc3)nc2c1,nt,nt,nt,nt,nt,4
CC(C)(C)c1ccccc1NC(=O)C1CC(=O)N(c2ccc(Cl)cc2)C1 (centres undefined),nt,nt,nt,nt,nt,-2
O=C(c1ccc(N2CCN(C(=O)c3cccs3)CC2)cc1)c1cccc(F)c1,nt,nt,nt,nt,nt,-18
CC(C)Sc1nc(N2CCOCC2)c2c(c1C#N)CC(C)(C)N(C)C2,nt,nt,nt,2*,nt,nt
CSc1nnc(-c2sc3cc(C(F)(F)F)cnc3c2-c2ccccc2)n1C,nt,nt,nt,2*,nt,nt
COc1ccc(/C=N/NC(=O)c2cc(-c3ccc4ccccc4c3)n[nH]2)cc1O,nt,nt,nt,nt,nt,68*
COc1cccc(/C=C(\C#N)c2nc(-c3cccs3)cs2)c1,nt,nt,nt,nt,nt,-3
Cc1ccc(CN2CCN(/N=C/C=C\c3ccco3)CC2)cc1,nt,nt,nt,nt,nt,103*
CCOC(=O)c1c(C)sc(Sc2ccc(Cl)cc2[N+](=O)[O-])c1OC,nt,nt,nt,0.9,nt,102*
c1ccc(CCNc2ncnc3nc[nH]c23)cc1,1,-2,-29,2.2*,3,7
O=C(Nc1nc2ccccc2n1CCN1CCCC1)c1ccc(Cl)cc1,-3,0,-11,1.3,3,-5
COc1ccccc1Nc1nc(-c2cccs2)cs1,10,5,58*,0.8,2,6
O=C(CSc1ccc(C(F)(F)F)cc1[N+](=O)[O-])Nc1ccccc1,nt,nt,nt,0.8,nt,105*
NS(=O)(=O)c1ccc(CCNC2CC(=O)N(c3ccc(I)cc3)C2=O)cc1 (centres undefined),nt,nt,nt,nt,nt,-4
